BoNT-A LC inh2 – inhibitors of Botulinum neurotoxin A light chain protease; multiplex microsphere protease substrate cleavage, flow cytometry; inhibition, % at 10 µM; 360,000 tested, 0.17% active; also: plate controls were buffer without enzyme for full effect and enzyme alone for no effect
Autofluor counter – flagged as autofluorescent in microsphere protease counterscreen; compound autofluorescence counterscreen, microsphere flow cytometry; stronger effect = higher value; fluorescence intensity (no concentration beside the values); 360,000 tested, 3.1% active; in the data active = fluorescence intensity above about 16000; inconclusive = no clear call, values can overlap the other calls
Anthrax LF inh2 – anthrax lethal factor protease inhibition; inhibition, % at 10 µM; multiplex microsphere protease cleavage assay, LF; 360,000 tested, 0.12% active; P15917; also: plate controls were buffer without enzyme for full effect and enzyme alone for no effect
TcdB inh – blocks C. difficile toxin B glycohydrolase activity | 350,000 tested, 0.24% active | inhibition, % at 9.99 µM | AID 652162 | P18177 | TcdB glycohydrolase enzymatic assay, plate reader; in the data active = inhibition above about 10%
BoNT F protease – blocks Botulinum neurotoxin F light chain protease | Multiplex microsphere protease cleavage assay, flow cytometry | inhibition, % at 10 µM | 360,000 tested, 0.22% active; in the data active = inhibition above about 35%, passing the limit was not always enough; inconclusive = no clear call, values can overlap the other calls; also: plate controls were buffer without enzyme for full effect and enzyme alone for no effect
Numbers without * were called inactive; ? = inconclusive; / = no result given. The entries come from a sample that favours hits as a whole. Rule as the data show it, unless noted: active = inhibition above about 30%; inconclusive = no clear call, values can overlap the other calls; inactive = below that.

SMILES | BoNT-A LC inh2 | Autofluor counter | Anthrax LF inh2 | TcdB inh | BoNT F protease
CN(C(=O)COC(=O)COc1ccccc1F)C1CCS(=O)(=O)C1 (stereo unspecified) | -3.7 | 5902 | -12.0 | / | 38.4*
O=C(C[C@H]1CC[C@H](NC(=O)Nc2ccccc2F)[C@H](CO)O1)NCc1ccc(Cl)cc1 | / | / | / | -0.6 | /
COC(=O)C[C@H]1CC[C@@H]2[C@@H](COc3ccc(NC(=O)c4cccc(OC)c4)cc3C(=O)N2C)O1 | / | / | / | 10.8* | /
CCC(=O)N[C@H]1CC[C@@H](CCn2cc(-c3cccc(OC)c3)nn2)O[C@H]1CO | / | / | / | -1.0 | /
CCC(=O)Nc1ccc2c(c1)C(=O)N(C)C[C@@H](OC)[C@H](C)CN(CC1CC1)[C@@H](C)CO2 | / | / | / | -0.1 | /
COc1ccccc1C#Cc1ccc([C@H]2[C@@H](CO)N3CCCCN(C(=O)C4CC4)C[C@H]23)cc1 | / | / | / | -0.8 | /
O=C(CSc1nnc(Cc2cccs2)n1C1CC1)NC1CCS(=O)(=O)C1 (stereo unspecified) | -0.7 | 5486 | -1.1 | 1.2 | -2.9
C=CCSc1nc(=O)n2cccc(C)c2n1 | -1.7 | 21125* | -5.5 | -1.9 | -2.6
CCc1ccc2[nH]c(=O)c(C(c3nnnn3CC3CCCO3)N3CCCc4ccccc43)cc2c1 (stereo unspecified) | 0.6 | 5509 | -4.0 | / | -10.1
Cc1cccc(OC(C)c2ccnc3nc(/N=C/N(C)C)nn23)c1 (stereo unspecified) | -2.7 | 21315* | 0.1 | 1.0 | -3.9
OCCN(Cc1ccccc1)Cc1ccc(F)c(F)c1 | 1.2 | 20266* | -0.2 | 0.9 | 3.2
COCCCNC(=O)C1CCN(c2ncccn2)CC1 | 0.4 | 8467 | -7.4 | -1.0 | -1.1
C[C@@H]1CN([C@@H](C)CO)C(=O)c2cccc(NC(=O)Nc3ccc(F)cc3)c2O[C@@H]1CN(C)CC1CC1 | / | / | / | 0.0 | /
COc1ccc(Cl)cc1NC(=O)Nc1ccc(Br)cn1 | ? | 17461* | -3.0 | / | -6.2
O=C(NC1(C(F)(F)F)NC(=O)N(Cc2ccco2)C1=O)c1cccs1 (stereo unspecified) | 4.8 | 20774* | -0.3 | / | 8.1
CCOC(=O)c1cc([N+](=O)[O-])sc1N | 0.0 | 3863 | 2.2 | 28.5* | -3.7
Clc1ccc(-c2cnc3n2CCC3)cc1 | ? | 21764* | -3.0 | / | 0.9
COc1ccc(C2=Nn3c(nnc3-c3ccccn3)SC2)cc1OC | ? | 22882* | -0.9 | / | -1.0
CN(C)CC(C)(C)CNC(=O)c1cc(=O)c2ccccc2o1 | 2.4 | 21817* | -1.2 | / | 3.3
CCOC(=O)N1CCN(S(=O)(=O)c2c(C)cc(C)cc2C)CC1 | -0.9 | 4601 | 0.8 | / | -14.3
CO[C@@H]1CN(C)C(=O)c2cc(NC(=O)C3CC3)ccc2OC[C@@H](C)N(CC2CCOCC2)C[C@H]1C | / | / | / | -7.8 | /
CS(=O)(=O)N(CC(=O)NCC1CCCO1)Cc1ccc(Cl)cc1 (stereo unspecified) | -0.1 | 3793 | -1.6 | / | -32.7
Brc1cccc(-c2cnc3n2CCCCC3)c1 | -0.5 | 2419 | 0.6 | / | 5.5
C[C@@H]1CN([C@H](C)CO)C(=O)c2cc(NC(=O)C3CCCCC3)ccc2O[C@@H](C)CCCCO[C@@H]1CN(C)S(=O)(=O)c1cn(C)cn1 | / | / | / | 0.8 | /
COc1ccc(CNC(=O)C[C@@H]2C[C@H]3c4cc(NC(=O)CN(C)C)ccc4O[C@H]3[C@@H](CO)O2)cc1 | / | / | / | 0.8 | /
SMILES | BoNT-A LC inh2 | Autofluor counter | Anthrax LF inh2 | TcdB inh | BoNT F protease
CN(C)C(=O)Cn1c(=O)n(C)c2ccccc21 | 1.5 | 22347* | -1.0 | / | 1.1
Cc1occc1C(=O)N1CCN(C(c2ccccc2)c2ccccc2)CC1 | -1.2 | 22960* | -0.9 | / | -0.9
CCN(Cc1cc2ccccc2[nH]c1=O)C(=O)c1cccnc1 | -0.2 | 9949 | 0.1 | / | 5.7
CO[C@H]1CC[C@H]2CCOc3ccc(C#N)cc3C(=O)N(C)C[C@H](C)C(=O)N(C)C[C@@H]1O2 | / | / | / | -0.5 | /
CCC(=O)N1CC(=O)N2[C@H](C1)[C@@H](c1ccc(C#Cc3cccc(OC)c3)cc1)[C@@H]2CO | / | / | / | 1.3 | /
CCNC(=S)NNC(=O)c1cccn(Cc2ccc(Cl)cc2)c1=O | 1.1 | 22835* | -0.1 | / | -2.3
CC(=O)N[C@@H]1CC[C@H](CCNC(=O)C2CC2)O[C@H]1CO | / | / | / | -1.1 | /
CCN1CCN(CCCNC(=O)c2cc3sccc3n2CC)CC1 | 0.7 | 5041 | 1.8 | 1.1 | -7.8
COc1ccc(S(=O)(=O)N(C)C[C@@H]2Oc3ncc(C#CC4(O)CCCC4)cc3C(=O)N([C@@H](C)CO)C[C@H]2C)cc1 | / | / | / | 0.9 | /
C=C(C)CSc1nnc(-c2ccc(OC)c(OC)c2)n1N | 2.8 | 15658 | 3.0 | / | 4.1
COc1ccc2c3c(n(C)c2c1)[C@@H](CO)N(S(=O)(=O)c1ccc(C)cc1)CC31CCN(S(=O)(=O)c2ccc(C)cc2)CC1 | / | / | / | -0.1 | /
CN1[C@H](C(=O)NC2CCCCC2)[C@@H](CO)[C@@H]2Cn3c(ccc(/C=C/c4ccccc4)c3=O)[C@@H]21 | / | / | / | 0.8 | /
O=C(CN1CCOCC1)NCC[C@@H]1CC[C@H](NC(=O)Nc2ccccc2)[C@@H](CO)O1 | / | / | / | 0.0 | /
C[C@@H]1CCCCO[C@@H](CN(C)C(=O)C2CCCCC2)[C@@H](C)CN([C@H](C)CO)C(=O)c2cc(NC(=O)Nc3ccc(C(F)(F)F)cc3)ccc2O1 | / | / | / | 0.4 | /
CCOc1ccc(S(=O)(=O)NCc2ccccc2)cc1C(N)=O | 0.9 | 3612 | -9.5 | 6.3 | -1.5
CC(C)(C)c1ccc(C(=O)NC(Cc2ccccc2)C(=O)O)cc1 (stereo unspecified) | -1.2 | 22268* | -1.9 | / | -1.5
CCN1CCC2(CCNC2)C1 (stereo unspecified) | -0.8 | 16425* | -2.6 | / | 1.1
O=C(O)c1ccc(-c2nnc(-c3ccc([N+](=O)[O-])cc3)o2)cc1 | -2.6 | 4180 | 11.7 | -0.2 | ?
COc1ccccc1CNC(=O)c1ccccc1N(C)S(C)(=O)=O | 2.1 | 19853* | -0.4 | -3.3 | 2.3
COc1cc(C(=O)N(Cc2ccccn2)CC2CCCO2)cc(OC)c1OC (stereo unspecified) | 2.7 | 21493* | 1.1 | 0.8 | 5.1
C#CCNc1cc(C)nc2ncnn12 | ? | 24731* | -0.5 | / | -4.8
Cc1ccc(-c2ccc3c(c2)O[C@H](CN(C)C)[C@H](C)CN([C@H](C)CO)S3(=O)=O)cc1 | / | / | / | 0.1 | /
COc1ccc(CC(=O)Nc2ccc(-c3noc(-c4ccccc4OC)n3)cc2)cc1 | ? | 22431* | -1.5 | / | 0.4
C=CCSc1nc2sc3c(c2c(=O)n1-c1ccc(C)cc1)CCN(C)C3 | 35.8* | 4217 | 1.4 | 0.5 | -5.0
O=C(O)c1cccc(COc2ccccc2Cl)c1 | 4.0 | 22141* | -3.1 | 0.7 | 2.5
O=C(NC(=S)NCc1ccccc1)c1cccnc1 | -0.1 | 4147 | 0.0 | 15.8* | -2.1
CCOCCC(=O)Nc1cc(Cl)ccc1OC | 0.8 | 22752* | -1.8 | / | 1.4
C=CCn1c(SCC(=O)Nc2ccc(Br)cc2)nc(O)cc1=O | 0.1 | 3765 | -3.7 | -1.5 | 2.5
Cc1ccccc1-n1nnnc1Sc1nnnn1-c1ccccc1 | 0.2 | 3503 | 0.8 | / | -7.3
COC(=O)CSc1cc(C)nc(SC)n1 | -2.4 | 20467* | 3.3 | / | -1.8
